{"source": "PubChem BioAssay AID686978", "about": "(National Center for Advancing Translational Sciences (NCATS), 2013)", "note": "Screen size: about 420,000 compounds; about 64,000 (15%) were called active. Inconclusive results (about 27%) are left out. The call rests on the fitted dose curve; in most records, active means well fitted inhibition curve with a large enough effect; inconclusive means small, poorly fitted or top-dose-only effect; inactive means flat fitted curve, though single readings scatter. These entries were drawn from the full list. On the % scale 0 is the no-effect control and ±100 the full control effect; potency means the concentration at half of the fitted maximal effect."}
{"assay": "qHTS for Inhibitors of human tyrosyl-DNA phosphodiesterase 1 (TDP1): qHTS in cells in absence of CPT; further: nearly all actives have a fitted effect of over 55% in size", "conditions": "DT40 Tdp1-/- hTDP1 cells, no CPT, ATP luminescence, 48 h; activity change, negative = growth inhibition: at 46.2 µM (top of the series)", "summary_of_the_method": "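Stably hTDP1-transfected Tdp1-null chicken DT40 cells were treated with library compounds minus camptothecin and grown for at least 48 hr at 37 °C, after which cellular ATP was quantified by luminescence.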"}
{"smiles": "Cc1csc(=Nc2ccccc2)n1CCO", "activity change, negative = growth inhibition": "7.06% (inactive)"}
{"smiles": "CCOC(=O)CN(Cc1ccc(OC)c(OC)c1)S(=O)(=O)c1ccc(OC)cc1", "activity change, negative = growth inhibition": "-19.3% (inactive)"}
{"smiles": "O=C(COc1coc(CN2CCN(c3ccccc3F)CC2)cc1=O)N1CCc2ccccc21", "activity change, negative = growth inhibition": "-1.46% (inactive)"}
{"smiles": "Cc1csc(=NC(=O)c2ccccc2)n1CCO", "activity change, negative = growth inhibition": "-16.2% (inactive)"}
{"smiles": "COC(=O)C(CC(=O)Nc1cc(C)ccc1C)Nc1ccccc1OC", "note": "(stereo unspecified)", "activity change, negative = growth inhibition": "-2% (inactive)"}
{"smiles": "Fc1ccc2[nH]c3c(N4CCN(Cc5ccc6c(c5)OCO6)CC4)ncnc3c2c1", "Potency": "2.31 µM (active)"}
{"smiles": "O=C1/C(=C/c2cccs2)SC(=S)N1C1CCS(=O)(=O)C1", "note": "(stereo unspecified)", "Potency": "18.4 µM (active)"}
{"smiles": "CC(=O)c1cccc(NC(=O)C2CCCN(S(=O)(=O)c3cccc4nonc34)C2)c1", "note": "(stereo unspecified)", "activity change, negative = growth inhibition": "-27.5% (inactive)"}
{"smiles": "CC(=O)N/N=C/c1cc2c(cc1[N+](=O)[O-])OCO2", "activity change, negative = growth inhibition": "-10.1% (inactive)"}
{"smiles": "CCOC(=O)c1ccc2c(c1)nc(SCC(=O)NC(C)C)n2CC", "activity change, negative = growth inhibition": "-1.77% (inactive)"}
{"smiles": "Cc1ccc(NC(=O)c2cc([N+](=O)[O-])ccc2Cl)c(O)c1", "activity change, negative = growth inhibition": "-26.4% (inactive)"}
{"smiles": "N=c1c2c(-c3ccccc3)c(-c3ccccc3)oc2ncn1Cc1ccco1", "Potency": "20.6 µM (active)"}
{"smiles": "COC(=O)c1sccc1NS(=O)(=O)c1ccc(F)cc1F", "activity change, negative = growth inhibition": "-15.1% (inactive)"}
{"smiles": "O=C(OCc1ccc([N+](=O)[O-])cc1)C1CC(=O)N(Cc2ccccc2Cl)C1", "note": "(stereo unspecified)", "activity change, negative = growth inhibition": "-29.7% (inactive)"}
{"smiles": "Cc1ccc(NC(=O)Cc2nc(COC(=O)C(C)NS(=O)(=O)c3ccc(C)cc3)cs2)cc1", "note": "(stereo unspecified)", "activity change, negative = growth inhibition": "-26.5% (inactive)"}
{"smiles": "CCc1cc(C(=O)Nc2nnc(C3CC3)s2)sc1C", "activity change, negative = growth inhibition": "10.3% (inactive)"}
{"smiles": "CCC(=NC1CC(C)(C)NC(C)(C)C1)C1=C(O)CC(C)(C)CC1=O", "activity change, negative = growth inhibition": "-5.34% (inactive)"}
{"smiles": "CCOc1ccc(C2c3[nH]c4ccccc4c3CCN2Cc2cccn2-c2ncccn2)cc1", "note": "(stereo unspecified)", "Potency": "13 µM (active)"}
{"smiles": "CN(C)C(=O)c1ccc2c(c1)C1C3CCC(C3)C1C(c1ccccc1)N2", "note": "(stereo unspecified)", "Potency": "18.4 µM (active)"}
{"smiles": "COc1c(F)c(F)c(C(=O)O)c(Nc2ccccc2C)c1F", "activity change, negative = growth inhibition": "-8.56% (inactive)"}
{"smiles": "Cn1c2ccccc2c2cc(/C=C(\\NC(=O)c3ccccc3)C(=O)NCC(=O)O)ccc21", "activity change, negative = growth inhibition": "7.87% (inactive)"}
{"smiles": "N[C@H]1CN(c2c(F)cc3c(=O)c(C(=O)O)cn(C4C[C@H]4F)c3c2Cl)CC12CC2", "note": "(stereo partly specified)", "activity change, negative = growth inhibition": "-27.3% (inactive)"}
{"smiles": "CC1CCCN(CC(=O)Nc2cc(Cl)ccc2Oc2ccccc2)C1", "note": "(stereo unspecified)", "Potency": "16.4 µM (active)"}
{"smiles": "O=C(Nc1ccccc1)c1ccco1", "activity change, negative = growth inhibition": "13.4% (inactive)"}
{"smiles": "COc1ccc(-c2nnc(SCC(=O)Nc3cccnc3Cl)n2C)cc1", "activity change, negative = growth inhibition": "0.301% (inactive)"}
{"smiles": "CN(C)CCCNC(=O)c1cc(C(=O)Cc2ccc(Cl)cc2)c[nH]1", "activity change, negative = growth inhibition": "-22.6% (inactive)"}
{"smiles": "Cn1c(=O)c(=O)n(C)c2cc(S(=O)(=O)NCCc3ccccc3)ccc21", "activity change, negative = growth inhibition": "-4.87% (inactive)"}
{"smiles": "O=C(CN1CCOCC1)N/N=C/c1ccc(-c2ccc(Br)cc2)o1", "activity change, negative = growth inhibition": "-29.5% (inactive)"}
{"smiles": "COc1ccccc1NC(=O)/C=C/C(=O)O", "activity change, negative = growth inhibition": "15% (inactive)"}
{"smiles": "CCOc1ccc(C(=O)NC2CCN(CC(=O)NCc3cccs3)CC2)cc1", "activity change, negative = growth inhibition": "0.552% (inactive)"}
{"smiles": "Cc1ccc(C)c(NC(=O)CSc2nc3c(oc4ccccc43)c(=O)n2-c2ccccc2)c1", "Potency": "10.3 µM (active)"}
{"smiles": "O=C1CC(c2ccccc2)CC(O)=C1C=NCCN1CCOCC1", "note": "(stereo unspecified)", "activity change, negative = growth inhibition": "-12.5% (inactive)"}
{"smiles": "COc1ccc(C2c3ccc(O)cc3Oc3ncn(CCCO)c(=N)c32)cc1OC", "note": "(stereo unspecified)", "activity change, negative = growth inhibition": "7.05% (inactive)"}
{"smiles": "Cn1ccsc1=NC(=O)c1cc(S(=O)(=O)N2CCOCC2)ccc1Cl", "activity change, negative = growth inhibition": "1.11% (inactive)"}
{"smiles": "CCc1ccc(CNC(=O)C2CCN(c3nnc(C)c4c(C)n(-c5ccc(C)cc5)nc34)CC2)cc1", "Potency": "5.17 µM (active)"}
{"smiles": "C/C(=N\\NC(=O)Cc1ccc(Cl)cc1)c1ccccn1", "Potency": "2.31 µM (active)"}
{"smiles": "CCOC(=O)c1ccc(N2C(=O)CC(N(C)Cc3ccccc3)C2=O)cc1", "note": "(stereo unspecified)", "activity change, negative = growth inhibition": "18.2% (inactive)"}
{"smiles": "COCOCCn1cc(CN2CCS(=O)(=O)N(Cc3ccc(-c4ccc(OC)cc4)cc3)C(CC(C)C)C2=O)nn1", "note": "(stereo unspecified)", "Potency": "10.3 µM (active)"}
{"smiles": "CC1O[C@@H](Oc2c(-c3ccc(O)c(O)c3)oc3cc(O)cc(O)c3c2=O)C(O)C(O)C1O", "note": "(stereo partly specified)", "activity change, negative = growth inhibition": "-21.7% (inactive)"}
{"smiles": "Cc1ccc(NC(=O)Cc2nnc(SCC(=O)Nc3nncs3)n2C)cc1", "activity change, negative = growth inhibition": "1.58% (inactive)"}
{"smiles": "O=S(=O)(c1cnccc1N1CCN(/N=C/c2ccc(Br)cc2)CC1)N1CCCCC1", "Potency": "18.4 µM (active)"}
{"smiles": "Cc1ccc(CNC(=O)CC(NC(=O)c2ccccc2)c2ccccc2)cc1", "note": "(stereo unspecified)", "activity change, negative = growth inhibition": "11.7% (inactive)"}
{"smiles": "CCNCCC(=O)N1c2ccccc2Sc2ccc(NC(=O)OCC)cc21", "Potency": "13 µM (active)"}
{"smiles": "CCOC(=O)N/N=C/c1cccnc1", "activity change, negative = growth inhibition": "-4.41% (inactive)"}
{"smiles": "Cc1cc2cc3c(N)[nH]nc3nc2cc1C", "activity change, negative = growth inhibition": "-21.4% (inactive)"}
{"smiles": "Cc1ccc(S(=O)(=O)N(CC(O)CN2CCCCC2)c2cccc([N+](=O)[O-])c2)cc1", "note": "(stereo unspecified)", "activity change, negative = growth inhibition": "-4.84% (inactive)"}
{"smiles": "C[C@H]1CN([C@@H](C)CO)C(=O)CCCn2cc(nn2)CO[C@@H]1CN(C)S(=O)(=O)c1ccccc1C#N", "activity change, negative = growth inhibition": "-18.8% (inactive)"}
{"smiles": "OCCC1CN(Cc2ccc3nsnc3c2)CCN1C1CCCC1", "note": "(stereo unspecified)", "activity change, negative = growth inhibition": "14.4% (inactive)"}
{"smiles": "COc1ccccc1N1CCN(S(=O)(=O)c2ccc(Cl)cc2)CC1", "activity change, negative = growth inhibition": "-14.6% (inactive)"}
{"smiles": "CCCCOc1ccc(CON(C(C)=O)C(C)=O)cc1Cl", "activity change, negative = growth inhibition": "20.8% (inactive)"}
{"smiles": "Cc1cc(C(=O)N2CCCC2(C)C(=O)O)c(C)o1", "note": "(stereo unspecified)", "Potency": "inactive"}
{"smiles": "CC1(C)OC2CC3C4CCC5=CC(=O)CCC5(C)C4(F)C(O)CC3(C)[C@]2(C(=O)CCl)O1", "note": "(stereo partly specified)", "activity change, negative = growth inhibition": "-19.2% (inactive)"}
{"smiles": "O=C1c2ccccc2C(=O)N1c1ccccc1S(=O)C(F)(F)F", "note": "(stereo unspecified)", "activity change, negative = growth inhibition": "5.16% (inactive)"}
{"smiles": "C[C@H](NC(=O)OC(C)(C)C)c1nnc(SCC(N)=O)o1", "activity change, negative = growth inhibition": "0.895% (inactive)"}
{"smiles": "CCc1ccccc1NC(=O)Cc1cn(C)c2ccccc12", "Potency": "inactive"}
{"smiles": "CCNC(=O)c1ccc(OCC(=O)Nc2ccc(F)cc2)c(OC)c1", "activity change, negative = growth inhibition": "-7.12% (inactive)"}
{"smiles": "Cc1cccc(C)c1NC(=O)CNC(=O)c1ccc(N2CCOCC2)c([N+](=O)[O-])c1", "activity change, negative = growth inhibition": "-15.6% (inactive)"}
{"smiles": "CCOC(=O)N1CCN(C(=O)C[C@@H]2C[C@@]3(C(=O)OC)CC(C)(C)CC=C3N(Cc3ccco3)C2=O)CC1", "Potency": "18.4 µM (active)"}
{"smiles": "CC(C)c1ccc(CC(=O)N2CCC2(C)C(=O)NS(=O)(=O)c2ccc(C(C)(C)C)cc2)cc1", "note": "(stereo unspecified)", "activity change, negative = growth inhibition": "-8.67% (inactive)"}
{"smiles": "COc1ccc(C(CC(=O)O)NC(=O)Cc2ccccc2)cc1", "note": "(stereo unspecified)", "activity change, negative = growth inhibition": "-1.16% (inactive)"}
{"smiles": "Cc1cc(N2C(=O)c3ccc(C(=O)NCc4ccccc4)cc3C2=O)no1", "activity change, negative = growth inhibition": "0.0239% (inactive)"}
{"smiles": "CC(C)(C)N1CC(c2nc3ccccc3n2Cc2ccc(F)cc2)CC1=O", "note": "(stereo unspecified)", "activity change, negative = growth inhibition": "-19.4% (inactive)"}
{"smiles": "CCOC(=O)N/N=C1\\CC(C)S(=O)(=O)c2ccc(Cl)cc21", "note": "(stereo unspecified)", "activity change, negative = growth inhibition": "-29.5% (inactive)"}
{"smiles": "CCCN(C(=O)COC(=O)CNS(=O)(=O)c1ccc(NC(C)=O)cc1)C1CCS(=O)(=O)C1", "note": "(stereo unspecified)", "activity change, negative = growth inhibition": "24.2% (inactive)"}
{"smiles": "CCC(C)NC(=O)Cn1nc(C(F)(F)F)c2c1CCC2", "note": "(stereo unspecified)", "activity change, negative = growth inhibition": "-14% (inactive)"}
{"smiles": "COC(=O)C1(C)NC(c2ccccc2OC)C2C(=O)N(c3ccccc3)C(=O)C21", "note": "(stereo unspecified)", "activity change, negative = growth inhibition": "9.08% (inactive)"}
